Experimental data published in PubChem BioAssay AID1159580 (chemical genetic matrix, 2015).
Several values for one entry are separate records, joined by “and”; a condition that tells them apart may be missing. Equal values may be shown once. Hit rate of the full screen: of about 5,500 compounds, about 2,000 (36%) were called active. Not shown: some 18% with an inconclusive outcome. Cut-off read from the data, not from the text of the source: active = normalized growth mostly below about 0.91 (no sharp cut-off); inconclusive = no clear call, values can overlap the other calls; inactive = mostly above about 0.92. The list shows a part of the results.

Assay: chemical genetic growth profiling, strain panel (AID 1159580);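 note: tested at 20 µM; growth read once vehicle control cultures reached saturation at 30 °C; 1 = growth at the plate median or of vehicle wells; lower values mean less growth of the strain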
Conditions: S. cerevisiae deletion strains, growth OD

Measured: normalized growth

CCOC(=O)[C@H](CCc1ccccc1)N[C@@H](C)C(=O)N1Cc2ccccc2C[C@H]1C(=O)O
inactive: locus YAL021C, strain ccr4, stronger effect = lower value 0.993 | locus YAL026C, strain drs2, stronger effect = lower value 0.981 | locus YAL030W, strain snc1, stronger effect = lower value 1 | locus YBL061C, strain skt5, stronger effect = lower value 0.99 | locus YBR009C, strain hhf1, stronger effect = lower value 1.02 | locus YBR021W, strain FUR4, stronger effect = lower value 1.01 | locus YBR023C, strain chs3, stronger effect = lower value 0.984 | locus YBR171W, strain sec66, stronger effect = lower value 0.997 | locus YBR229C, strain ROT2, stronger effect = lower value 1 | locus YBR231C, strain swc5, stronger effect = lower value 1 | locus YBR279W, strain paf1, stronger effect = lower value 0.98 | locus YCL011C, strain gbp2, stronger effect = lower value 0.998 | locus YCL016C, strain dcc1, stronger effect = lower value 0.963 | locus YCL029C, strain bik1, stronger effect = lower value 1.01 | locus YCL061C, strain MRC1, stronger effect = lower value 1.01 | locus YCL069W, strain vba3, stronger effect = lower value 0.986 | locus YCR088W, strain abp1, stronger effect = lower value 1 | locus YDL005C, strain med2, stronger effect = lower value 1.01 | locus YDL035C, strain GPR1, stronger effect = lower value 1.02 | locus YDL040C, strain nat1, stronger effect = lower value 1 | locus YDL074C, strain BRE1, stronger effect = lower value 0.996 | locus YDL101C, strain DUN1, stronger effect = lower value 1.01 | locus YDL134C, strain PPH21, stronger effect = lower value 1 | locus YDL185W, strain tfp1, stronger effect = lower value 1.01 | locus YDL192W, strain arf1, stronger effect = lower value 1.01 | locus YDR001C, strain nth1, stronger effect = lower value 1 | locus YDR069C, strain doa4, stronger effect = lower value 1 | locus YDR101C, strain arx1, stronger effect = lower value 0.999 | locus YDR137W, strain rgp1, stronger effect = lower value 0.983 | locus YDR159W, strain sac3, stronger effect = lower value 0.964 | locus YDR162C, strain NBP2, stronger effect = lower value 1.01 | locus YDR195W, strain ref2 0.965 | locus YDR297W, strain sur2, stronger effect = lower value 1.01 | locus YDR318W, strain mcm21, stronger effect = lower value 1.01 | locus YDR334W, strain swr1, stronger effect = lower value 1.02 | locus YDR335W, strain msn5, stronger effect = lower value 0.984 | locus YDR388W, stronger effect = lower value 1.01 | locus YDR392W, strain spt3, stronger effect = lower value 0.931 | locus YDR502C, strain sam2, stronger effect = lower value 1.03 | locus YEL003W, strain gim4, stronger effect = lower value 1.02 | locus YEL037C, strain rad23, stronger effect = lower value 1.01 | locus YEL061C, strain CIN8 (second series), stronger effect = lower value 1.03 | locus YEL061C, strain CIN8, stronger effect = lower value 1.01 | locus YER015W, strain faa2, stronger effect = lower value 1.01 | locus YER016W, strain bim1, stronger effect = lower value 1.02 | locus YER110C, stronger effect = lower value 1.01 | locus YER111C, strain swi4, stronger effect = lower value 0.989 | locus YER155C, strain BEM2 (second series), stronger effect = lower value 1.06 | locus YER155C, strain BEM2, stronger effect = lower value 0.995 | locus YER167W, strain BCK2, stronger effect = lower value 1.01 | locus YFR010W, strain ubp6, stronger effect = lower value 0.998 | locus YGL078C, strain dbp3, stronger effect = lower value 1.01 | locus YGL086W, strain mad1, stronger effect = lower value 1 | locus YGL167C, strain pmr1, stronger effect = lower value 1 | locus YGL173C, strain kem1, stronger effect = lower value 0.993 | locus YGL227W, strain vid30, stronger effect = lower value 0.986 | locus YGL240W, strain doc1, stronger effect = lower value 1.02 | locus YGL248W, strain PDE1, stronger effect = lower value 1 | locus YGL253W, strain hxk2, stronger effect = lower value 0.926 | locus YGR078C, strain PAC10, stronger effect = lower value 1 | locus YGR135W, strain pre9, stronger effect = lower value 1.03 | locus YGR229C, strain SMI1, stronger effect = lower value 1.02 | locus YGR252W, strain gcn5, stronger effect = lower value 0.999 | locus YHR013C, strain ard1, stronger effect = lower value 0.953 | locus YHR027C, strain rpn1, stronger effect = lower value 1.01 | locus YHR030C, strain SLT2, stronger effect = lower value 1.01 and 0.988 | locus YHR079C, strain IRE1 (second series), stronger effect = lower value 1.01 | locus YHR079C, strain IRE1, stronger effect = lower value 0.976 | locus YHR094C, strain hxt1, stronger effect = lower value 1 | locus YHR129C, strain ARP1, stronger effect = lower value 1 | locus YHR142W, strain chs7, stronger effect = lower value 0.935 | locus YHR200W, strain rpn10, stronger effect = lower value 1.01 | locus YIL066C, strain RNR3, stronger effect = lower value 1.01 | locus YIL073C, strain SPO22, stronger effect = lower value 1.08 | locus YIL125W, strain kgd1, stronger effect = lower value 1 | locus YIR030C, strain dcg1, stronger effect = lower value 1.01 | locus YJL092W, strain hpr5, stronger effect = lower value 1.01 | locus YJL095W, strain BCK1 (second series), stronger effect = lower value 1.01 | locus YJL095W, strain BCK1, stronger effect = lower value 0.988 and 0.991 | locus YJL115W, strain asf1, stronger effect = lower value 1.01 | locus YJL129C, strain trk1, stronger effect = lower value 0.983 | locus YJL134W, strain LCB3, stronger effect = lower value 1.01 | locus YJL154C, strain vps35, stronger effect = lower value 1.02 | locus YJL164C, strain tpk1, stronger effect = lower value 1 | locus YJL166W, strain qcr8, stronger effect = lower value 1.03 | locus YJL168C, strain set2, stronger effect = lower value 1.01 | locus YJL187C, strain SWE1 (second series), stronger effect = lower value 1 | locus YJL187C, strain SWE1, stronger effect = lower value 1.01
